Screens (PubChem)
Most compounds without a hit are left out; they make up all but 10% or so of the library.
RORg inh: inhibitors of mouse ROR gamma transcriptional activity; P51450; Drosophila S2 Gal4-RORgamma UAS-luciferase reporter, 20 h; Potency, µM (highest dose often 53.6 µM), for the others: at the highest dose activity change, negative = inhibition, actives largely listed as inhibitors; hit rate 5.4% among 310,000; note: % is set by controls: 0 for no effect and ±100 for the full control effect; nearly all actives have a fitted effect of over 60% in size
Target sequence (P51450 whole entry, looked up, the tested form may be a part): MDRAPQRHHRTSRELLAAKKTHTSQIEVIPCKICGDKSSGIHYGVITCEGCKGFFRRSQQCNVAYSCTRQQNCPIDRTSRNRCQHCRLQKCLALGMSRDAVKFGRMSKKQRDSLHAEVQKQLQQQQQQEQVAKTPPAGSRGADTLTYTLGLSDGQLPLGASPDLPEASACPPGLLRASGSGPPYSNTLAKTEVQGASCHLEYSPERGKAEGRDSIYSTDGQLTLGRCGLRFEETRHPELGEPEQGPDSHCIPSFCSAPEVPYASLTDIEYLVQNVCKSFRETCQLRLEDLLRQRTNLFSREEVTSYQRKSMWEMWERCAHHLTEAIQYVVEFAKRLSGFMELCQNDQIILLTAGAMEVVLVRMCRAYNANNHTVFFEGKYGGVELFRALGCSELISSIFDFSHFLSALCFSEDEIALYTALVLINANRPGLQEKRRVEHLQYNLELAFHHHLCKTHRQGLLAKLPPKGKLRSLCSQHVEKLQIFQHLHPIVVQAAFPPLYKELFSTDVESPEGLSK
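Using a luciferase readout, inhibitors were identified by reduced reporter activity in Drosophila cells coexpressing a copper-inducible Gal4–ROR gamma fusion and UAS-driven Photinus luciferase, incubated 20 hr after 700 uM copper sulfate.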
VP16 counter: counter-screen for ROR gamma inhibitors: Gal4-VP16 reporter. hit rate 3.5% among 310,000. Potency, µM (series often up to 53.6 µM), without a hit: top-dose activity, negative = inhibition, actives largely listed as inhibitors. Drosophila S2 Gal4-VP16 UAS-luciferase, luminescence, 20 h. AID 2546;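 note: Gal4-VP16 expression switched on by copper sulfate through the metallothionein promoter; % is set by controls: 0 for no effect and ±100 for the full control effect; nearly all actives have a fitted effect of over 50% in size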
SW480 rereplic: inducers of DNA re-replication in SW480 colon cancer cells. SW480 DNA re-replication, Hoechst DNA content imaging, 48 h. Potency, µM (top dose mostly 46.1 µM), for the others: at the highest dose re-replication activation, hits mostly activators. hit rate 1.8% among 340,000. AID 624297; note: % of control where 0% means no effect; nearly all actives have a fitted effect of over 55% in size
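Readout is total intensity of Hoechst-stained nuclei, excited at 405 nm and collected at 500-530 nm. Compound treatment lasted 48 hr at 37 C in 5% CO2 before staining.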
MCF10A rereplic: DNA re-replication induction in MCF 10a cells; Potency, µM (titrated, usually from 46.1 µM), inactives show at the top dose activity, positive = re-replication, actives largely listed as activators; MCF 10A DNA re-replication, Hoechst nuclear intensity, 48 h; hit rate 2.9% among 350,000; note: % of control where 0% means no effect; nearly all actives have a fitted effect of over 50% in size
KB-3-1 tox: kills parental KB-3-1 adenocarcinoma cells; KB-3-1 viability, CellTiter-Glo ATP luminescence, 72 h; AID 1347075; Potency, µM (titrated, usually from 46.1 µM), usual class: cytotoxic; hit rate 1.4% among 400,000; note: % is set by controls: 0 for no effect and ±100 for the full control effect; nearly all actives have a fitted effect of over 60% in size
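72 h, 37 °C compound treatment of KB-3-1 parental cells; CellTiter-Glo added, 10 min, luminescence read. Data corrected against DMSO-only plates and normalized before curve fitting.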
KB-V1 cytotox: kills drug-selected multidrug resistant KB-V1 cells | KB-V1 MDR cells viability, CellTiter-Glo, 72 h | Potency, µM (series often up to 46.1 µM), usual class: cytotoxic | hit rate 3.4% among 400,000; note: % is set by controls: 0 for no effect and ±100 for the full control effect; nearly all actives have a fitted effect of over 60% in size
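KB-V1, DMEM (no phenol red) + 10% FBS; cpd pin-transferred, titration series; 72 h, 37 degrees C; CellTiter-Glo, luminescence. Data normalized, curve-fit.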
The depositor's hits bear a star; i = inactive; ? = inconclusive; / = no result given; [ ] = another dose, or the depositor's remark. Calls come from the whole dose curve; as a rule, active = well fitted curve in the direction sought with a large enough effect; inconclusive = small, poorly fitted or top-dose-only effect, or another doubt; inactive = no such curve, though single readings can be large; an effect the other way counts as inactive or inconclusive. Potency is the fitted concentration of half-maximal effect.

SMILES	RORg inh	VP16 counter	SW480 rereplic	MCF10A rereplic	KB-3-1 tox	KB-V1 cytotox
COc1ccc(-c2cc(C(=O)O)[nH]n2)cc1OC	-9.2%	-7.8%	4.7%	-0.3%	23.1µM*	i
CC1=C(C(=O)Nc2ccccc2C(F)(F)F)C(c2sccc2C)NC(=S)N1 (stereo not given)	20µM*	-1.8%	?	?	i	i
COc1ccc(NC(=O)/C(C#N)=C/c2ccc(-c3ccc(Cl)c(C(=O)O)c3)o2)cc1	11.2µM*	?	-1.3%	-2.2%	i	i
CCc1ccccc1NNC(=O)CCc1ccccc1	14.9%	1.4%	-89.1%	0.5%	i	i
O=C(CCn1nnc2ccccc21)Nc1nnc(COc2ccccc2F)s1	-12.5%	8.3%	-11.1%	-0.3%	i	i
COc1cccc(NC(=S)Nc2ccc(Br)cc2Cl)c1	-1.8%	0.0%	-0.8%	-5.9%	i	i
Cc1cccc2nc(COc3ccc(-c4ccccc4)cc3)cn12	12.6µM*	3.0%	/	/	/	/
COc1cccc(/C=N/Nc2ncnc(Cl)c2N)c1O	1.78µM*	3.16µM*	?	?	?	?
C=CCc1cccc(/C=N/NC(=O)CCC(=O)Nc2ccc(F)cc2)c1O	1µM*	1µM*	?	17.6%	?	i
CCOC(=O)c1[nH]c(C)c(C(=O)Nc2ccc(C)c(F)c2)c1C	-22.4%	-29.2%	11.6µM*	11.6µM*	?	2.91µM*
Cc1cc(=O)[nH]c(N2CCCNCC2)n1	14.4%	-1.2%	-5.6%	-14.1%	i	i
Cc1ccc(O)c(C(=O)CC(=O)c2ccc(Cl)cc2)c1	3.55µM*	5.01µM*	?	?	?	i
CCCCCn1c(=O)c(-c2nc3ccccc3[nH]2)c(O)c2ccccc21	1.58µM*	7.94µM*	18.4µM*	?	?	?
O=C(O)COc1ccc(/C=N/NC(=O)c2ccc(-c3csc(Nc4ccc(Cl)cc4)n3)cc2)cc1	2.6%	3.1%	-11.4%	9.2µM*	i	i
c1ccc(Sc2ncnc3ccccc23)cc1	36.3%	?	-2.2%	?	i	i
COc1ccc(CCNC(=O)Cn2cc(S(=O)(=O)Cc3ccccc3F)c3ccccc32)cc1OC	/	/	/	/	i	i
O=C(COC(=O)c1ccc2c(c1)C(=O)N(c1cccc3ncccc13)C2=O)c1ccc(Cl)cc1	?	?	?	6.51µM*	i	i
O=S1(=O)c2ccc(Br)cc2N2CCC[C@@H]2CN1Cc1ccccc1	/	/	2.91µM*	?	?	i
NC(=O)N/N=C/c1cn(-c2ccccc2)nc1-c1cccs1	32.8%	0.8%	-0.3%	0.5%	i	?
Nc1cc(N)[nH]c(=S)n1	/	/	/	/	i	i
COc1ccc(/C=N/NC(=O)c2nnn(-c3nonc3N)c2-c2cccc(OC)c2)cc1	-6.4%	-4.8%	-12.0%	0.7%	?	i
Cc1nnc(NC(=O)c2ccc(S(=O)(=O)N3CCCCC3)cc2)s1	/	/	-10.8%	1.8%	i	i
COC(=O)N/N=C/c1cn(CCOc2ccc(OC)cc2)c2ccccc12	35.0%	6.5%	-8.4%	1.6%	i	i
O=C(CCn1nnc2ccccc21)Nc1nnc(Cc2ccccc2)s1	?	-11.8%	-4.4%	8.0%	i	16.4µM*
O=C(c1ccncc1)N1CCC2(CCCN(c3ccncc3)C2)CC1	-0.4%	-16.9%	/	/	/	/
SMILES	RORg inh	VP16 counter	SW480 rereplic	MCF10A rereplic	KB-3-1 tox	KB-V1 cytotox
C=CCn1c(SCC(=O)Nc2sccc2C(N)=O)nc2sc(C)c(C)c2c1=O	10.4%	22.0%	2.0%	9.2%	i	?
Cc1cc(C)nc(Nc2n[nH]c(COc3ccc(Cl)cc3)n2)n1	-22.1%	-10.8%	-1.5%	?	?	?
O=[N+]([O-])c1ccc(-c2cn(-c3ccccc3F)c(=S)[nH]2)cc1	?	-11.6%	3.4%[1.84 µM]	2.6%	i	?
COc1ccc(C(=O)NC(=S)N(C)Cc2ccccc2)cc1Br	0.398µM*	0.708µM*	-1.5%	8.8%	i	?
Cc1cc[n+](CC(=O)c2ccc3c(c2)OCCO3)cc1	-8.8%	-5.3%	5.4%	-2.3%	i	i
CCCCNC(=O)N1CCc2ccccc2C1	11.6%	-0.9%	23.1µM*	2.1%	i	i
CC(=O)Nc1ccc(NC(=S)NC(=O)C2CCCC2)cc1	14.8%	0.1%	-8.0%	2.8%	i	i
O=C(N/N=C/c1ccncc1)c1cc2ccccc2cc1O	?	-11.7%	1.5%	-0.6%	i	i
Cc1ccc(S(=O)(=O)Oc2cccc(/C=N/Nc3ccc(C(=O)O)cc3)c2)cc1	-6.8%	-18.6%	-6.4%	?	i	i
Cc1cc(C)c(OCC(=O)OCC(=O)NCc2ccco2)c(C)c1	/	/	/	/	i	i
COc1ccc(CNCc2ccc3c(c2)n(C)c(=O)n3C)cc1	/	/	/	/	i	i
COc1ccc(-c2c(C(=O)c3ccc(Br)cc3)[nH]c(N)c2C(=O)c2ccccc2)cc1OC	/	/	/	/	i	?
Cc1ccc(S(=O)(=O)N2[C@H](c3cccc(Cl)c3)CC(=O)[C@@H]3CN(S(=O)(=O)c4ccccc4C)[C@H](c4ccc(Cl)cc4)C[C@@H]32)cc1	/	/	/	/	3.66µM*	i
Cc1cccnc1C(NC(=O)C1CCN(Cc2ccc3ccccc3n2)CC1)c1ccc(Cl)cc1 (stereo not given)	/	/	/	/	i	i
CCN(C(=O)COC(=O)c1c2c(nc3ccccc13)/C(=C/c1ccccc1)CC(C)C2)C1CCS(=O)(=O)C1 (stereo not given)	28.0%	-15.1%	7.31µM*	?	?	?
COc1ccc(-c2cc(C(=O)Nc3ccc(S(=O)(=O)Nc4ncccn4)cc3)c3ccccc3n2)cc1	37.9%	-5.0%	-3.0%	-30.9%	i	i
